Sampled rows, rich in hits. Any-hit rate of the full collection: about 1.1%.
SNCA expr inhib = Primary qHTS assay for inhibitors of alpha-synuclein gene (SNCA) expression; HEK-293 SNCA-luciferase knock-in, luminescence, 24 h; Potency, µM (top dose mostly 57.2 µM), for inactives: top-dose activity change, negative = inhibition, hits mostly inhibitors; 0.17% of 140,000 active; AID 1671194, 2021;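 also: potency is read from the fitted curve at half-maximal effect; plate controls were DMSO cells for no effect and cell-free wells for full effect; nearly all actives have a fitted effect of over 45% in size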
SNCA viab count = GF-AFC viability counterscreen for inhibitors of alpha-synuclein gene (SNCA) expression; 0.12% of 150,000 active; HEK-293-SNCA-luc viability, GF-AFC fluorescence, 24 h; AID 1671193, 2021; Potency, µM (titrated, usually from 57.1 µM), for the others: at the highest dose activity change, negative = cytotoxicity, usual class: cytotoxic;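 also: potency is read from the fitted curve at half-maximal effect; 0% = DMSO-treated cells and -100% = medium-only wells without cells; nearly all actives have a fitted effect of over 30% in size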
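HEK-293-SNCA-luc cells (1500/well) plated 24 h, then exposed 24 h to a dilution series; GF-AFC added 30 min at 37C, fluorescence 405/540 nm; normalised to medium-only and DMSO wells, Hill fit.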
IP6K1 inhibitor = Primary qHTS assay for small molecule inhibitors of Inositol hexaphosphate kinase 1 (IP6K1); 0.81% of 140,000 active; Inositol hexakisphosphate kinase 1 (Homo sapiens), Q92551; activity change, % (series mostly up to about 58 µM); AID 1645851, 2021; IP6K1 kinase, ADP-Glo luminescence, 2 h; hits give low values; in the data active = activity change below about -25%
Target sequence (Q92551 whole entry, looked up): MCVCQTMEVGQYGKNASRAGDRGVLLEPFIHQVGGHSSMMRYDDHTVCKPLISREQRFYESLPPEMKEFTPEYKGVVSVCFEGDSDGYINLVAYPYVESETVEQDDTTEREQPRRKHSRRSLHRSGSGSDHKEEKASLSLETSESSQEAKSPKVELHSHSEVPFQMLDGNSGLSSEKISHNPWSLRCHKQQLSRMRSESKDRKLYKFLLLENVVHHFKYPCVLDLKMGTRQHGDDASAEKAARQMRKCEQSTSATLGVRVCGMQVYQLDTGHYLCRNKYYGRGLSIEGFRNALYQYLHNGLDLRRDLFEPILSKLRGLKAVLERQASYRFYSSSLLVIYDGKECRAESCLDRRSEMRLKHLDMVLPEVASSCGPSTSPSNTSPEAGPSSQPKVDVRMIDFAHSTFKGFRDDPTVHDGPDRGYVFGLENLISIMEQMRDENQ
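ADP-Glo luminescence measures ADP made by human IP6K1 during a 2 h RT reaction with ATP/IP6 (mix at 1.3 mM/130 uM); top library doses 57.5 and 19.1 uM final.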
GPT2 inhibitor = Primary qHTS assay for inhibitors of Glutamate pyruvate transaminase 2 (GPT2); Alanine aminotransferase 2 (Homo sapiens), Q8TD30; Recombinant GPT2, coupled pyruvate oxidase/HRP Amplex Red fluorescence; Potency, µM (series often up to 57.7 µM), inactives show at the top dose activity change, negative = inhibition, most hits filed as inhibitors; 0.25% of 100,000 active; also: potency is read from the fitted curve at half-maximal effect; nearly all actives have a fitted effect of over 60% in size
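GPT2 10ng/uL, a-KG 250uM, L-Ala 2mM, HEPES pH7.5 + 0.0001% Tween; 30 min RT. Then Amplex mix (PO/HRP/ThPP), 30 min RT dark, fluorescence. AOA 50uM used as positive control.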
IP6K1 conf = Confirmatory qHTS assay for small molecule inhibitors of Inositol hexaphosphate kinase 1 (IP6K1); shares compounds with IP6K1 inhibitor; recombinant IP6K1 kinase, ADP-Glo luminescence, 2 h; Potency, µM (series often up to 49 µM), without a hit: at the highest dose activity change, negative = inhibition, hits mostly inhibitors; 13% of 1,200 active; also: potency is read from the fitted curve at half-maximal effect; nearly all actives have a fitted effect of over 65% in size
An asterisk follows results filed as active; i = inactive; ? = inconclusive; / = not tested or not shown; ! = not active in a repeat; [ ] = dose if it differs, or a comment. Unless noted, calls follow the shape of the dose curve; as a rule, active = well fitted curve in the direction sought with a large enough effect; inconclusive = small, poorly fitted or top-dose-only effect, or another doubt; inactive = no such curve, though single readings can be large; an effect the other way counts as inactive or inconclusive. Unless noted, % is scaled to controls: 0 for no effect and ±100 for the full control effect.

SMILES	SNCA expr inhib	SNCA viab count	IP6K1 inhibitor	GPT2 inhibitor	IP6K1 conf
COc1ccc(CNC(=O)C2=CC(c3ccc(OC)c(OC)c3)=NS(=O)(=O)N2C)cc1	9%	6%	-10	/	/
COC(=O)N1CC2(Cc3ccccc3N(C(C)=O)C2)C1	16%[87.6 µM]	19%[87.6 µM]	-25*	1%[88.5 µM]	1%
NC(=O)[C@H]1CCCCc2c1[nH]c1ccc(Cl)cc21	/	-5%[23.9 µM]	4	-12%[27.3 µM]	/
Cc1nc(-c2ccc(C)c(S(=O)(=O)N3CCC(C(=O)Nc4ccc(Cl)cc4)CC3)c2)no1	?	-1%	-26*	/	4%
Cc1cc(CNC(=O)Cc2nonc2C)c2[nH]c(-c3ccccc3)c(C)c2c1	19%	-9%	-29*	-16%	-13%
COc1ccc(C(=O)Nc2noc3ccccc23)cc1	?	-3%	-58*	/	7.3µM*
COc1ccccc1CC(=O)N1CC[C@@H](NC(=O)c2cnccn2)[C@H](O)C1	12%	-1%	-31*	-26%[11.5 µM]	6%
CCN1CCN(Cc2ccc(NC(=O)c3ccc(C)c(/C=C/c4cnc5[nH]ccc5c4OC)c3)cc2C(F)(F)F)CC1	/	24µM*	-39*	1%	4.6µM*
Nc1c(S(=O)(=O)O)cc(Nc2ccc(Nc3nc(Cl)nc(Nc4ccc(S(=O)(=O)O)cc4)n3)c(S(=O)(=O)O)c2)c2c1C(=O)c1ccccc1C2=O	-5%	-16%	/	i	2.9µM*
Cn1ncc2c(C(=O)NCc3cccc(C(F)(F)F)c3)cc(-c3ccccc3C(F)(F)F)nc21	/	/	4	/	/
CCOc1cccc2c1OC[C@@H]1CN(CCC#N)C(=O)CCN(C(=O)c3ccc(C)cc3)[C@H]21	/	/	-4	/	/
Cc1ccc(OCCCCn2cnc3ccccc32)cc1	14%	8%	-33*	/	?
COc1ccc(CN(C)Cc2cccs2)cc1OCC(O)CN1CCN(C)CC1 (stereo unspecified)	-1%	-16%	18	i	/
C[S+](=O)([O-])N1CCC(c2nnc3n2C(C(=O)NCc2cccc(Cl)c2)CC3)CC1 (stereo unspecified)	-17%	-3%	-4	4%	/
Cc1cc(C)c(NC(=O)Cn2c(=O)n(-c3ccc(F)cc3)c(=O)c3c(C)c(C(=O)N(C)C)sc32)c(C)c1	4%	13%	-27*	/	-6%
Cc1c(C)n(Cc2ccc(-c3ccccc3C(=O)O)cc2)c2ccc(C(=O)N[C@@H](C)c3ccc([N+](=O)[O-])cc3)cc12	-12%	21%	-27*	i	?
COc1cccc(NC(=O)Nc2cccc(-c3ccc(N4CCOCC4)nn3)c2)c1	-55%	?	-21	5%	/
CN(C)C(=O)NC1(c2ccccc2)CCN(CCC[C@]2(c3ccc(Cl)c(Cl)c3)CCCN(C(=O)c3ccccc3)C2)CC1	/	?	0	-3%	/
O=[N+]([O-])c1ccc(-[n+]2nc(-c3ccccc3)nn2-c2ccc(I)cc2)cc1	/	?	18	-3%	/
O=C(Cc1c[nH]c2ncc(-c3ccccc3)cc12)Nc1ccc(Cl)cc1	-15%[87.6 µM]	-11%[87.6 µM]	-11	-1%[88.5 µM]	/
CN(Cc1ccccc1)C(=O)c1ccc(S(=O)(=O)Nc2ccccc2)cc1	/	/	/	/	-9%
CN(C)Cc1nnc(C2CC(NC(=O)c3ccccc3-c3ncn[nH]3)C2)n1C (stereo unspecified)	-15%	1%	-28*	i[11.5 µM]	-10%
O=C(NCc1ccc2c(c1)CCN2C(=O)c1ccncc1)c1ccccc1F	10%	6%	-30*	/	-23%
CC(C)Oc1cccc(-c2nnc(CCC(=O)NCCc3cccs3)c(=O)[nH]2)c1	0%	9%	-27*	i	?
CN1C[C@H](NCc2ccc(F)cc2)CCC[C@@H](C(=O)NC2CC2)CC1=O	5%[87.6 µM]	6%[87.6 µM]	-26*	4%[88.5 µM]	?
SMILES	SNCA expr inhib	SNCA viab count	IP6K1 inhibitor	GPT2 inhibitor	IP6K1 conf
CCOc1ccc(-c2cc(C(=O)Oc3ccc(C#N)cc3)no2)cc1	-3%	10%	-27*	/	?
COc1ccc(CNc2ncnc3c2CN(C2CCCNCC2)C(=O)CN3C)cc1 (stereo unspecified)	2%	1%	-2	i	/
O=C(c1cc2ccc3cccnc3c2[nH]1)N1CCN(c2cccc(Cl)c2)CC1	?	?	27	/	/
COc1cc2ncnc(Nc3cccc(O)c3)c2cc1OC	/	-30%	-9	-1%	/
Fc1ccc(CNc2nc(-c3ccccc3C(F)(F)F)nc3ccccc23)cc1	/	/	/	/	-2%
O=C(NCC1CCOCC1)Nc1ccc(Cl)cc1C(F)(F)F	60%	7%	13	i	/
CCc1oc2ccccc2c1C(=O)c1cc(I)c(O)c(I)c1	-13%[25.6 µM]	62%[23.9 µM]	-56*	0%	3.5µM*
Cc1ccc(-c2ccccc2CN2CCN([S+](=O)([O-])c3c(C)noc3C)CC2)cc1Cl	-7%	-3%[12.5 µM]	-13	i	/
COc1ccc(-c2cc(C(=O)NCc3c(C)cc(C)[nH]c3=O)c3c(c2)N(C(C)C)CCO3)cc1OC	?	-14%	-27*	i	?
O=C(NCc1ccccc1F)c1ccc2nc(-c3cccnc3Cl)oc2c1	21%[87.6 µM]	-5%[87.6 µM]	-2	-9%[88.5 µM]	/
CC[C@@H]1C(=O)N(C)c2cnc(Nc3ccc(C(=O)NC4CCN(C)CC4)cc3OC)nc2N1C1CCCC1	-4%	?	/	i	18%
CC1=C(C(=O)NC23CC4CC(CC(C4)C2)C3)C(c2cccnc2)NC(=O)N1 (stereo unspecified)	13%	1%	-6	-1%	/
O=Cc1ccc(-c2ccc(C(=O)O)cn2)cc1	9%[87.6 µM]	2%[87.6 µM]	-27*	4%[88.5 µM]	6%
COc1ccccc1-c1nc(NCc2ccccc2)c2ccccc2n1	?	-29%	/	/	/
Cc1nn(-c2ccccc2)c(OC(=O)c2ccccc2)c1S(=O)(=O)c1ccccc1	-18%	9%	-33*	/	46%
CC(=O)Oc1c(-c2ccc(NC(=O)c3ccccc3)cc2)c(-c2cccc(F)c2)nn1-c1ccccc1	-3%	1%	10	?	/
Cc1nnc2ccc(N3CCCC(NC(=O)c4ccccc4Cl)C3)nn12 (stereo unspecified)	/	/	-8	/	/
Clc1ccccc1-c1nccc(NCCN2CCOCC2)n1	70%	0%	/	/	/
CN1CCC(Nc2ncc3ncnc(Nc4ccc(F)c(Cl)c4)c3n2)CC1	-46%[25.6 µM]	8%[23.9 µM]	19	i	/
Cc1nn(-c2ccccc2)c2c1C(C(C)C)N(C1CCCN(C(=O)Nc3ccccc3)C1)C2=O (stereo unspecified)	/	/	23	/	/
CCc1cccc(NC(=O)C2CCN(S(=O)(=O)c3cccc(-c4noc(C)n4)c3)CC2)c1	?	0%	46	/	/
CCOC(=O)c1cccc(NC(=O)CCCn2nc(C)c3c(C)n(-c4ccccc4)nc3c2=O)c1	-10%	-1%	-100*	/	8%
CC(C)NCC(O)c1ccc2ccccc2c1 (stereo unspecified)	-11%[25.6 µM]	-3%[23.9 µM]	7	i	/
